Assay outcomes deposited in PubChem BioAssay by National Center for Advancing Translational Sciences (NCATS).
Sampled rows, rich in hits. Any-hit rate of the full collection: about 7.2%.
RE007 growth inh = less growth of the S. pombe RE007 Vpr strain | S. pombe RE007 Vpr strain, BacTiter-Glo ATP luminescence, 24 h | AID 651644 | 360,000 compounds, 0.21% hits | Potency, µM (top dose mostly 92.2 µM), inactives show at the top dose activity change, negative = less growth, actives largely listed as inhibitors; active = well fitted falling curve with a large enough effect; inconclusive = small, poorly fitted or top-dose-only effect; inactive = no such curve, though single readings can be large or run the other way; note: nearly all actives have a fitted effect of over 50% in size
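Fission yeast strain RE007, carrying one chromosomally integrated HIV-1 vpr copy, was seeded at OD 0.01 in PMG+AL medium with 23 nL pinned compound. After 24 h at 30 °C and 99% humidity, viability was read by BacTiter-Glo luminescence.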
LASV entry inh = blocks Lassa virus binding to or entry into cells; Lassa virus pseudotype entry inhibition, cell reporter; Potency, µM (doses to about 37.9 µM), for the others: top-dose activity change, negative = inhibition, hits mostly inhibitors; 300,000 compounds, 1.2% hits; calls by dose curve; tested in HEK293 cells; note: nearly all actives have a fitted effect of over 50% in size
MARV entry inh = inhibitors of Marburg virus binding or cell entry. Marburg virus pseudotyped entry inhibition, cell reporter. Potency, µM (titrated, usually from 37.8 µM), without a hit: top-dose activity change, negative = inhibition, usual class: inhibitors. AID 540276. 300,000 compounds, 1.8% hits; calls by dose curve; tested in HEK293 cells
FMDV inh = antivirals against foot and mouth disease virus; 410,000 compounds, 1.2% hits; FMDV antiviral cell-based qHTS; Potency, µM (doses to about 57.9 µM), for inactives: at the highest dose activity change, negative = inhibition, most hits filed as inhibitors; calls by dose curve; tested in HEK293T cells; note: read-out not given here; nearly all actives have a fitted effect of over 45% in size
HCV inhibitor = inhibitors of hepatitis C virus infection. Huh7.5.1 HCVcc-Cre infection, luciferase reporter, 44 h. Potency, µM (titrated, usually from 41.8 µM), inactives show at the highest dose activity change, negative = inhibition, usual class: inhibitors. 340,000 compounds, 3.4% hits. AID 651820
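Seed cells (1,000/well) for 4 h; treat with compound and infect with HCVcc-Cre, moi about 0.5. Incubate 44 h, then detect luciferase activity.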
Sm TGR block = S. mansoni TGR enzyme inhibition | Q962Y6 | purified TGR, DTNB reduction, TNB absorbance 405 nm | Potency, µM (top dose mostly 114 µM), for inactives: at the top dose activity change, negative = inhibition, usual class: inhibitors | 360,000 compounds, 3% hits | AID 485364; note: nearly all actives have a fitted effect of over 60% in size
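Kinetic colorimetric format: TGR-catalysed, NADPH-driven DTNB reduction monitored via TNB absorbance. Enzyme dispensed at 20 nM; compound exposure 15 min at room temperature before reaction start.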
Starred values were filed as active, the others as inactive; ? = inconclusive; . = no result shown; [ ] = another dose, or the depositor's remark. Unless noted, calls come from the whole dose curve; as a rule, active = well fitted curve in the direction sought with a large enough effect; inconclusive = small, poorly fitted or top-dose-only effect, or another doubt; inactive = no such curve, though single readings can be large; an effect the other way counts as inactive or inconclusive. % is set by controls: 0 for no effect and ±100 for the full control effect; potency is the fitted concentration of half-maximal effect.

SMILES	RE007 growth inh	LASV entry inh	MARV entry inh	FMDV inh	HCV inhibitor	Sm TGR block
NC(=O)c1ccccc1NC(=O)C1CCCN(c2ncnc3onc(-c4ccc(F)cc4)c23)C1 (stereo unspecified)	.	8%[46.1 µM]	.	-10%	.	-5%
CCN(CC)C(=O)Cn1cc(SCC(=O)Nc2ccc(C)cc2)c2ccccc21	.	10%[46.1 µM]	.	-18%	.	-3%
C[C@]12CCC3C(C=CC4=CC(=O)CC[C@]43C)C1CC[C@]2(O)CCC(=O)O (stereo partly specified)	.	.	.	-7%	.	.
O=C(O)c1cccc(COc2ccccc2Cl)c1	-10%	0.52µM*	0.41µM*	1.4µM*	13%	-4%
Cc1ccc(C(C)C)c(OCc2ccc(C(=O)N/N=C/c3ccc(C(=O)O)cc3)cc2)c1	26%	.	.	-23%	-13%	-7%
Cc1ccc(N=c2oc3cc(O)ccc3cc2C(N)=O)cc1	-22%	?	?	-2%	11µM*	4%
Nc1nc(Sc2ccc([N+](=O)[O-])c3nonc23)c2[nH]cnc2n1	-18%	?	?	?	2.8µM*	.
Cc1ccc(N2CCOCC2)c2c1C(=O)c1ccccc1C2=O	4%	?	?	?	?	6%
O=C(/C=C/c1ccccc1Cl)c1cccnc1	?	?	?	14µM*	?	13µM*
Cc1ccccc1OCC(=O)Nc1ccc(C)c(S(=O)(=O)N2CCCCCC2)c1	34%	?	?	-24%	?	-1%
Cc1ccc(NC(=O)c2noc(C(C)C)c2[N+](=O)[O-])cc1	-4%	20%	7%[46.1 µM]	34%	10%	40µM*
CCOC(=O)c1c(C)[nH]c(CCC(=O)Nc2ccc(Cl)cc2C)c1C	.	-18%[46.1 µM]	.	-23%	.	3%
COC(=O)c1ccc(OCC2c3cc(OC)c(OC)cc3CCN2C(=O)c2ccc(F)cc2)cc1 (stereo unspecified)	.	?	.	?	.	-1%
COc1ccc(S(=O)(=O)NCc2nc(-c3ccccc3)no2)cc1	.	4%[46.1 µM]	-14%[46.1 µM]	2%	.	7%
Cc1cccc(NC(=O)C2CCCN(S(=O)(=O)c3c(C)[nH]c(=O)[nH]c3=O)C2)c1C (stereo unspecified)	.	13%[46.1 µM]	22%[46.1 µM]	12%	.	-5%
COC(=O)c1c(-c2cccs2)csc1NC(=O)c1cccnc1	0%	8%	22%	-19%	11µM*	0%
COc1ccc2[nH]c3c(c2c1)CCN1C(=O)C(CC(=O)NCc2cccc(C(F)(F)F)c2)C[C@H](C(=O)N(C(C)C)C(C)C)[C@@]31C (stereo partly specified)	-10%	.	1%	?	-12%	.
CCNc1nc(Oc2ccc(OCC(=O)OC)nn2)nc(N2CCOCC2)n1	.	0%[46.1 µM]	12%[46.1 µM]	17%	.	-8%
O=C1c2ccccc2NC(c2ccc(Br)o2)N1O (stereo unspecified)	.	.	.	54%	.	11µM*
O=C(c1ccco1)N1CCC2(CCCN(c3ncccn3)C2)CC1	.	.	.	-14%	.	.
CCc1ccc(N2CC(C)Cn3c2nc2c3c(=O)[nH]c(=O)n2C)cc1 (stereo unspecified)	-6%	?	-10%[46.1 µM]	-22%	25µM*	-10%
Cc1c(C(=O)NCCCN2CCCC2=O)oc2ccc(S(=O)(=O)N3CCOCC3)cc12	7%	0%	-7%	3%	2%	-2%
C/C(=N\Nc1ccccn1)c1ccc(OC(F)F)cc1	4%	.	?	23%	8.9µM*	0%
COC(=O)c1cc(S(=O)(=O)N2CCC(c3ccccc3)C2)c[nH]1 (stereo unspecified)	-13%	.	.	?	11µM*	-19%
Cc1ccc(C)c(CN2C(=O)c3ccccc3S(=O)(=O)c3ccc(C(=O)N4CCN(Cc5ccccc5)CC4)cc32)c1	.	-7%[46.1 µM]	25%[46.1 µM]	-7%	.	-6%
SMILES	RE007 growth inh	LASV entry inh	MARV entry inh	FMDV inh	HCV inhibitor	Sm TGR block
O=C(/C=C/c1c(F)cccc1Cl)c1ccc(O)cc1	-25%	.	.	12%	11µM*	40µM*
COCCn1c(N2CCN(c3ccc(OC)cc3)CC2)nc2c1c(=O)n(C)c(=O)n2C	8%	?	-5%	-1%	4%	-4%
CC1CCCC(NC(=O)NC(=O)CCl)C1C (stereo unspecified)	-8%	0%	-8%	20µM*	?	2.8µM*
O=C(c1cccs1)N1CCCC1	-1%	-17%	13%	13%	15%	?
Cn1c(Cc2csc(N)n2)nnc1SCC(=O)NC1CCCCC1	24%	-1%	8%[46.1 µM]	17%	7%	40µM*
COc1ccc(C#Cc2c(C=O)n(C)c3ccccc23)cc1	10%	.	.	0%	10µM*	-1%
COc1ccc(Br)cc1CN(C)CC(=O)Nc1cccc(S(N)(=O)=O)c1	-6%	-14%	?	10%	-8%	7%
CC(=O)Nc1ccc(C(=O)Nc2ccc3c(c2)OCCO3)cc1	13%	.	.	22%	-2%	-1%
COc1ccc(NC(=O)CCc2ccccc2)cc1S(=O)(=O)N1CCCCC1	-15%	-18%	?	-23%	-13%	1%
Cc1cccn2c(CNC3CCCc4ccccc43)c(C(=O)N3CCOCC3)nc12 (stereo unspecified)	-3%	.	.	-4%	-16%	-1%
CC(=O)c1c(N2CCN(C(=O)c3ccco3)CC2)nc(=S)n(-c2ccccc2)c1C	-12%	14%	-9%	0%	15%	-30%
O=C(Nc1ccc(S(=O)(=O)N2CCOCC2)cc1)c1ccc(Cl)c([N+](=O)[O-])c1	-1%	5%[46.1 µM]	?	-28%	?	.
Cc1cc(C(=O)NCc2cc(F)cc3c2OCOC3)nn1C	3%	0%	15%[46.1 µM]	33%	9%	4%
Oc1cccc2ccc(/C=C/c3c(F)cccc3Cl)nc12	-24%	18µM*	?	15%	11µM*	2%
CCOC(=O)c1sc2nc(CC(=O)OC)nc(NCC(=O)OC)c2c1C	-3%	-13%	19%	7%	-22%	3%
CCC(C)NC(=O)CSc1c2c(nc3ccccc13)CCCC2 (stereo unspecified)	-3%	-26%	?	25µM*	?	-10%
Cc1ccnc2c(N3C(=O)C4C5c6ccccc6C(c6ccccc65)C4C3=O)cccc12 (stereo unspecified)	-16%	21µM*	?	?	?	2%
CCOC(=O)c1ccc(N2C(=O)CC(SCC(N)C(=O)OCC)C2=O)cc1 (stereo unspecified)	-18%	16%	7%[46.1 µM]	20%	-5%	14µM*
CCOc1ccc(OCC(O)CNC2CCN(Cc3ccccc3)CC2)cc1 (stereo unspecified)	.	6.3µM*	1.6µM*	-17%	?	-3%
CCN(CC)c1nc2ccccc2nc1C(C#N)C(=O)NCCCOC (stereo unspecified)	-6%	-23%	-1%	?	7.1µM*	-4%
CC1=C(C(=O)N2CCN(c3ccccc3)CC2)C2(CCCCC2)OC1=O	.	29%[46.1 µM]	-12%[46.1 µM]	-6%	.	8%
Cc1c(C(=O)N/N=C/c2cccs2)nnn1-c1nonc1N	-18%	?	?	0%	?	-1%
